Experimental findings from PubChem BioAssay (NCATS) are described below.

Assay [1] can be described thus: AP1 Signaling Pathway (AID 357).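 Further: ME-180 reporter cells stimulated with EGF at its EC50 level; on the % scale 0 is the no-effect control and ±100 the full control effect.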 The following applies: ME-180 AP-1-bla reporter, EGF-induced, beta-lactamase ratio, 5 h; at 17.2 µM (top of the series) unless noted. The procedure, abridged: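 AP-1-bla ME-180 cells, Opti-MEM + 0.5% dialyzed FBS, plated overnight 37 °C. Cpd titration + EC50 EGF, 5 h 37 °C. CCF4 2.5 h RT; ex 405, em 460/530 ratio → %activity, AC50.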

Assay [2] in a line: NFAT Signaling Pathway (AID 444).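 Further: carbachol stimulus at about its EC50 of 1 µM final; on the % scale 0 is the no-effect control and ±100 the full control effect.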 The settings on record: Jurkat NFAT-bla M1, carbachol, beta-lactamase ratio, 5 h; at 17.2 µM (top of the series) unless noted. The essentials: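 Jurkat cells with NFAT-driven β-lactamase reporter and co-expressed M1 receptor, stimulated with carbachol (final 1 uM, ~EC50), compound titration, 5 h at 37 °C. CCF4 loaded 1 h at RT; 460/530 nm ratio gave %activity and AC50.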

Assay [3] in a line: Stat Signaling Pathway (AID 446).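 Further: ME-180 cervical cancer cells given 40 pM IL-6 alongside compound; SIE-controlled beta-lactamase reporter measured as 460/530 nm FRET emission ratio; on the % scale 0 is the no-effect control and ±100 the full control effect.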 The following applies: ME-180 (cervical carcinoma) SIE beta-lactamase reporter, IL-6 stimulated, 5 h; at 17.2 µM (top of the series) unless noted. The procedure, abridged:
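IL-6/STAT signaling read in ME-180 cells via an SIE beta-lactamase reporter. Stimulus was 40 pM IL-6 (its AC50) for 5 hrs, so both activation and inhibition register.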

The target of assay [4] is Glucocorticoid receptor (Homo sapiens) (UniProt P04150). Kind of assay: GR-GFP Redistribution (AID 450;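 active means compounds whose dose series gives a full or clear partial fitted curve of increased nuclear translocation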; further: potency means the concentration at half of the fitted maximal effect).
Chain of Glucocorticoid receptor (Homo sapiens) (P04150 whole entry, looked up): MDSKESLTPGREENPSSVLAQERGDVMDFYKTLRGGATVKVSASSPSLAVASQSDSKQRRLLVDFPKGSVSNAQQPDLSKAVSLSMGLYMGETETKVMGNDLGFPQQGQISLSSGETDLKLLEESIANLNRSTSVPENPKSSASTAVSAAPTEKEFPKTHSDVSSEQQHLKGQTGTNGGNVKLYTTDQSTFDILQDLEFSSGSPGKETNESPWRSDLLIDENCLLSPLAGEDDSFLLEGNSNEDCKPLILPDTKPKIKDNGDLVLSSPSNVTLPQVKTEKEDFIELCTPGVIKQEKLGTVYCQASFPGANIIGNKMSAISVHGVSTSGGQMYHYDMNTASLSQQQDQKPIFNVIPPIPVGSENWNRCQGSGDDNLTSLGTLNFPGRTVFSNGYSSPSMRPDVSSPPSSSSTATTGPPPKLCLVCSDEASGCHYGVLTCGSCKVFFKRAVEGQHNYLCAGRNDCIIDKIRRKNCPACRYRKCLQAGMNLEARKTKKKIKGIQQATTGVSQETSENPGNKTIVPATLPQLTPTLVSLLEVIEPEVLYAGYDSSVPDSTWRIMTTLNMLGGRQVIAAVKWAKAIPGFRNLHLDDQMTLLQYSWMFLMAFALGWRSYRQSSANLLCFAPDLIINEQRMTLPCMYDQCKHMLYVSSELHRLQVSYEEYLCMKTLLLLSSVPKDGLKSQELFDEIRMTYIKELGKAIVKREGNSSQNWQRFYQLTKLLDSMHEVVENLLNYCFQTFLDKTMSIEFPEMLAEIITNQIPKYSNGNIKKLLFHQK

Unmarked numbers belong to inactive results. Inconclusive results are not listed. Activity calls are given as the source filed them. Unless noted, the call rests on the fitted dose curve; in most records, active means well fitted curve in either direction with a large enough effect (not every such curve was filed as active); inconclusive means small, poorly fitted or top-dose-only effect, or another doubt; inactive means flat fitted curve, though single readings scatter. Bounds are passed on as bounds.

Regarding `O=C1CCC(=O)N1CN(C(=O)c1ccco1)c1ccc(Cl)c(Cl)c1`, the activity change, negative = inhibition was -6.31% in assay [1] and -5.89% in assay [2]. In assay [3], the activity, negative = inhibition is 11.1%. The Potency in assay [4] is above 20.6 µM.

Take `C=CCSc1nc(C)c(CC=C)c(=O)[nH]1`: the activity change, negative = inhibition in assay [1] was -0.627%; in assay [2], -22.4%. Besides, the activity, negative = inhibition in assay [3] is 0.0275%. Further, in assay [4], the Potency was above 20.6 µM.

As for `Oc1ccc(C=Nc2ccc3ncccc3c2)c(O)c1`, the activity change, negative = inhibition in assay [1] was 26.2%; in assay [2] it was -26.8%. In addition, the activity, negative = inhibition in assay [3] is 13.2%. Also, the Potency in assay [4] is above 20.6 µM.

For the compound `COc1ccc(C2N3CC4(C)CN2CC(C)(C3)C4O)cc1OC` (centres undefined), the activity change, negative = inhibition in assay [1] was 9.87%; in assay [2], -5.44%. The activity, negative = inhibition in assay [3] is 15.4%. Besides, the Potency in assay [4] is above 20.6 µM.

Turning to `CC(NC(=O)OCc1ccccc1)C(=O)OCN1C(=O)c2ccccc2C1=O` (centres undefined), the activity change, negative = inhibition in assay [1] is -1.4%; in assay [2], -16.6%. The activity, negative = inhibition in assay [3] was 13.6%. Also, the Potency in assay [4] was above 20.6 µM.

In the case of `O=C1C(=O)N(Cc2cccnc2)C(c2ccccn2)/C1=C(/O)c1ccc(F)cc1` (centres undefined), the activity change, negative = inhibition is 10.7% in assay [1] and 3.79% in assay [2]. The activity, negative = inhibition in assay [3] was 0.323%. The Potency in assay [4] is above 20.6 µM.

`CCCCC1(C(=O)OCC)CC(CN2CCOCC2)OC1=O` (centres undefined): the results for the activity change, negative = inhibition in assay [1] and in assay [2] were 2.64% and -18.1%, respectively. Moreover, in assay [3], the activity, negative = inhibition was 3.3%. Also, the Potency in assay [4] was above 20.6 µM.

In the case of `Cc1ccc(C)c(OCc2nnc(NC(=O)c3ccco3)s2)c1`, the activity change, negative = inhibition in assay [1] is -0.273%; in assay [2], 9.32%. For the same compound, the activity, negative = inhibition in assay [3] was -9.58%. In addition, in assay [4], the Potency is above 20.6 µM.

As for `NC(=O)c1ccccc1OCCOCCOCCOc1ccccc1C(N)=O`, the activity change, negative = inhibition in assay [1] was -9.33%; in assay [2] it was -4.35%. Moreover, the activity, negative = inhibition in assay [3] was -0.51%. Besides, the Potency in assay [4] is above 20.6 µM.

For `Cn1c(=O)c2c3c(sc2n2c(SCC(=O)c4ccccc4)nnc12)COC(C)(C)C3`, the activity change, negative = inhibition in assay [1] was 5.44%; in assay [2], -28.1%. Further, the activity, negative = inhibition in assay [3] is 4.51%. In addition, the Potency in assay [4] was above 20.6 µM.

`Cc1c(Cl)cccc1N1C(=O)C2ON(c3ccccc3)C(c3cccnc3)C2C1=O` (centres undefined): the activity change, negative = inhibition in assay [1] was 4.21%; in assay [2], 0.827%. Besides, the activity, negative = inhibition in assay [3] was 0.542%. Besides, the Potency in assay [4] was above 20.6 µM.

As to `CCCC(C)n1[nH]c(=O)cc1N` (centres undefined), the results for the activity change, negative = inhibition in assay [1] and in assay [2] were 11.2% and 8.48%, respectively. The activity, negative = inhibition in assay [3] is 3.57%. For the same compound, the Potency in assay [4] was above 20.6 µM.

For the compound `Cc1[nH]nc(-c2ccc(O)cc2O)c1Oc1ccccc1`, the activity change, negative = inhibition in assay [1] was -8.71%; in assay [2], -25.7%. The activity, negative = inhibition in assay [3] is -21.9%. Besides, the Potency in assay [4] was above 20.6 µM.

For the compound `N#Cc1cccc(-n2c(-c3ccccc3)nnc2-c2ccccc2)c1C#N`, the activity change, negative = inhibition was 4.78% in assay [1] and 5.67% in assay [2]. Also, the activity, negative = inhibition in assay [3] was 0.928%. Also, in assay [4], the Potency is above 20.6 µM.

Turning to `CCc1nc(N2CCN(C(=O)c3ccccc3)CC2)c(C#N)c2c1COC(C)(C)C2`, the activity change, negative = inhibition in assay [1] is -17.6%; in assay [2], 21.3%. The activity, negative = inhibition in assay [3] was -14%. For the same compound, the Potency in assay [4] is above 20.6 µM.

For `CCOC(=O)C1=C(C)N=C2SC(C)C(=O)N2C1c1cccc(F)c1` (centres undefined), the results for the activity change, negative = inhibition in assay [1] and in assay [2] were -17.6% and 7.16%, respectively. Also, the activity, negative = inhibition in assay [3] is 1.84%. The Potency in assay [4] was above 20.6 µM.

As for `CCOC(=O)NC(Nc1cc(C)on1)(C(F)(F)F)C(F)(F)F`, the activity change, negative = inhibition in assay [1] is 20.3%; in assay [2] it was -2.55%. Also, in assay [3], the activity, negative = inhibition is 12.3%. For the same compound, the Potency in assay [4] is above 20.6 µM.

For the compound `CC(O)Cn1ccccc1=N` (centres undefined), the activity change, negative = inhibition is -4.75% in assay [1] and 25.6% in assay [2]. In assay [3], the activity, negative = inhibition was 3.45%. Also, the Potency in assay [4] is above 20.6 µM.

For the compound `CCOc1ccc(Cc2nc(N)nc(N)n2)cc1`, the activity change, negative = inhibition in assay [1] was -3.76%; in assay [2] it was 6.51%. For the same compound, the activity, negative = inhibition in assay [3] was 8.67%. Also, the Potency in assay [4] was above 20.6 µM.

Take `C=C1[C@@H](C)C2[C@H](Cc3ccccc3)NC(=O)[C@]23OC(=O)CC[C@H](O)CCC[C@H](C)C/C=C/[C@H]3[C@@H]1O` (some centres undefined): the activity change, negative = inhibition is -80.8% (active) in assay [1] and -7.27% in assay [2]. Moreover, in assay [3], the activity, negative = inhibition was -14.9%. Further, the Potency in assay [4] is above 20.6 µM.

As to `COC(=O)c1ccccc1OCc1cccc(C)n1`, the values for the activity change, negative = inhibition in assay [1] and in assay [2] were -1.62% and -4.22%, respectively. Further, in assay [3], the activity, negative = inhibition is -5.73%. In addition, the Potency in assay [4] is above 20.6 µM.

`CCCn1nc(Oc2nc(SC)nc(N(C)C)n2)ccc1=O`: the activity change, negative = inhibition is 12.8% in assay [1] and -5.95% in assay [2]. Besides, the activity, negative = inhibition in assay [3] is -17.7%. Further, the Potency in assay [4] was above 20.6 µM.

For `CN1CCN(Cc2c(O)c(Cl)cc3c(-c4ccccc4)cc(=O)oc23)CC1`, the activity change, negative = inhibition is -17.1% in assay [1] and -1.47% in assay [2]. In addition, in assay [3], the activity, negative = inhibition is -7.42%. Besides, the Potency in assay [4] is above 20.6 µM.

Take `O=C1c2ccccc2S(=O)(=O)N1CC(O)COc1ccc(Cl)cc1` (centres undefined): the activity change, negative = inhibition is -4.25% in assay [1] and -2.04% in assay [2]. Moreover, in assay [3], the activity, negative = inhibition is -1.8%. Moreover, the Potency in assay [4] was above 20.6 µM.

As for `O=C1C2ON(c3ccccc3)C(c3ccncc3)C2C(=O)N1c1ccccc1` (centres undefined), the values for the activity change, negative = inhibition in assay [1] and in assay [2] were -0.837% and 3.71%, respectively. Further, in assay [3], the activity, negative = inhibition is 1.91%. Besides, the Potency in assay [4] is above 20.6 µM.

As for `CCOC(=O)c1ccc(NC(=O)Cn2nnc3ccccc32)cc1`, the activity change, negative = inhibition in assay [1] was -12.4%; in assay [2], 12.9%. The activity, negative = inhibition in assay [3] was -15%. For the same compound, the Potency in assay [4] was above 20.6 µM.
